These results are taken from ChEMBL document CHEMBL1157539, “Thousands of chemical starting points for antimalarial lead identification” (Nature, 2010).

One experiment concerns Plasmodium falciparum. The experiment can be described thus: GSK_TCMDC: Inhibition of Plasmodium falciparum Dd2 in whole red blood cells, using parasite LDH activity as an index of growth. Test compounds present at 2uM. It is filed as functional.
What is called Inhibition is the share of the control response that was lost under treatment. Read a low Inhibition as a response near the control. The compound `COc1ccc(F)cc1-c1ccc(C(=O)N2CCCN(c3ccc(C#N)cn3)CC2)cc1` showed an Inhibition of 100%.

Turning to `COc1ccc2cc(-c3nc(-c4c(Cl)cccc4Cl)[nH]c3-c3ccnc(NCCC4CCCN4C)c3)ccc2c1.O=C(O)C(F)(F)F` (stereo not drawn), the Inhibition stood at 82%.

Regarding `O=C(Nc1cccc2ccccc12)N1CCC(NS(=O)(=O)c2cccc(C(F)(F)F)c2)CC1`, the Inhibition is reported as 1%.

Another experiment relates to HepG2. Description: GSK_TCMDC: Percent inhibition of human HepG2 cell line. Test compounds present at 10uM. In kind it is functional.
The compound `COc1ccc(NC(=O)c2ccc(-c3ccc(-c4cccnc4)cc3)c(C)c2)cc1OCCN(C)C.Cl` displayed an Inhibition of 24%.

`O=C(O)C(F)(F)F.O=[N+]([O-])c1cccc(CNCC2CCN(Cc3ccc(-c4ccccc4)cc3)CC2)c1` returned an Inhibition of 28%.

The compound `COc1cc(C(=O)NC2CCN(Cc3ccccc3)CC2)ccc1-c1nc2cc(Cl)c(Cl)cc2[nH]1` registered an Inhibition of 14%.

Compound `CC(C)C1CCc2nc(N)nc(N)c2C1.Cl` (stereo not drawn) yielded an Inhibition of 70%.

The compound `Cc1cccc(CNc2nccc3[nH]c4ccccc4c23)c1.O=C(O)C(F)(F)F` showed an Inhibition of 14%.

For the compound `NCCCNc1nc(Nc2cccc(C(N)=O)c2)c2c(=O)[nH]ccc2n1.O=C(O)C(F)(F)F`, the Inhibition amounted to 9%.

With `CC(=O)N[C@H](C(=O)Nc1cccc(-c2ccc(-c3nc4cccc(C)c4[nH]3)s2)c1)C(C)C`, the Inhibition was 33%.

Compound `Cc1cc(NC(=O)NCCN2CCC(NC(=O)c3ccc(C(F)(F)F)cc3)CC2)c2ccccc2n1.O=C(O)C(F)(F)F` displayed an Inhibition of 3%.

With `Cc1nnsc1C(=O)Nc1ccc(-c2ccc(-c3nc4ccccc4[nH]3)s2)cc1`, the Inhibition is 49%.

`O=C(Nc1ccc(-c2cccc(-c3nc4cc(C(F)(F)F)ccc4[nH]3)c2)cc1)c1cccnc1` yielded an Inhibition of 74%.

Regarding `CN1CCC(NCc2cccc(-c3ccc(S(=O)(=O)NCCc4ccccn4)cc3)c2)CC1.O=C(O)C(F)(F)F`, the Inhibition is 10%.

`CCC(C)CN1CCN(c2ccc(NC(=O)c3cccs3)cc2)C(C)C1.O=C(O)C(F)(F)F` (stereo not drawn): the Inhibition was determined as 0%.

Compound `O=C(CC(=O)Nc1cc(Cl)cc(Cl)c1)Nc1cc(Cl)cc(Cl)c1` had an Inhibition of 0%.

The compound `COc1ccc(C(=O)Nc2ccc3nc(N4CCCCC4)cc(C)c3c2)cc1[N+](=O)[O-]` had an Inhibition of 17%.

`CCN(CC)CCN(Cc1ccc(-c2ccc(C(F)(F)F)cc2)cc1)C(=O)c1ccc(-c2ccc(NC(=O)OC)cc2C)cc1` registered an Inhibition of 66%.

As for `O=C(O)C(F)(F)F.O=C1CCCN1CCCNCc1ccc(-c2cccc(-c3nc4cc(F)ccc4[nH]3)c2)cc1`, the Inhibition was determined as 12%.

The compound `O=C(/C=C/c1cccc2ccccc12)NCCCCCN1CCC(c2c[nH]c3ccccc23)CC1` showed an Inhibition of 55%.

As to `CCN(CC)CCN(Cc1ccc(-c2ccc(C(F)(F)F)cc2)cc1)C(=O)Cn1c(SCc2ccc(F)cc2)nc(=O)c2sccc21.O=C(O)C(O)C(O)C(=O)O`, the Inhibition is reported as 51%.

`COc1cc(NC(=O)c2sc(-c3ccc(Cl)cc3)cc2NC(=O)c2cccnc2)ccc1OCCN1CCCC1` showed an Inhibition of 38%.

For `O=C(Nc1cc(F)cc(F)c1)N1CCOC(CCN2CCC(c3ccccc3)CC2)(c2ccc(Cl)c(Cl)c2)C1` (stereo not drawn), the Inhibition is on record as 31%.

`OC(CN1CCN(C2CCCCC2)CC1)Cn1c2ccccc2c2cc(Br)ccc21` (stereo not drawn) showed an Inhibition of 14%.

For `CCCCCN1CCC(NS(=O)(=O)c2cccc(C(=O)Nc3ccc(C(F)(F)F)cc3)c2)C1.O=C(O)C(F)(F)F` (stereo not drawn), the Inhibition amounted to 45%.

`O=C(c1ccc(-c2ccc(-c3nc4cc(C(F)(F)F)ccc4[nH]3)s2)cc1)N1CCCCC1CN1CCC(O)C1` (stereo not drawn) displayed an Inhibition of 90%.

Regarding `Cc1ccc(Nc2nc(N)c3ccccc3n2)cc1.Cl`, the Inhibition was found to be 9%.

Compound `COc1ccc2nccc([C@@H](O)CN3CCC(NCC(=O)Nc4cc(F)cc(F)c4)CC3)c2n1.O=C(O)C(=O)O` displayed an Inhibition of 18%.

In turn, `CC1CCC(NCc2c(O)ccc3ccccc23)CC1.Cl` (stereo not drawn) came in with an Inhibition of 13%.

As to `Cc1ccc(N(CCC(=N)N)Cc2ccccc2)cc1.Cl`, the Inhibition came to 6%.

Regarding `Cc1cccc(-c2nc3[nH]c(=O)cc(NC(=O)C(C)C)n3n2)c1`, the Inhibition was found to be 0%.

On to `O=C(Nc1ccc(F)c(C(F)(F)F)c1)N[C@H]1CCN(CCCCCNC(=O)C2CC2c2ccc(Cl)c(Cl)c2)C1` (stereo partly drawn), for which the Inhibition amounted to 46%.

As to `Nc1ncnc2cc(-c3cccc(S(N)(=O)=O)c3)sc12`, the Inhibition is 13%.

In the case of `CCCCCCN1CCCN(Cc2ccc(C(=O)Nc3ccc(C(C)C)cc3)cc2)CC1.O=C(O)C(F)(F)F`, the Inhibition turned out to be 40%.

`COc1ccc(N2C(N)=NC(N)=NC2(C)C)cc1OC.Cl` showed an Inhibition of 13%.

The compound `CCOc1ccc(NC(=O)c2ccc(CN3CCCN(Cc4cccc(O)c4)CC3)cc2)cc1.O=C(O)C(F)(F)F` displayed an Inhibition of 44%.

Consider `CCOc1ccc2[nH]c(C)cc(=NN=Cc3ccc(Cl)cc3)c2c1`, for which the Inhibition was found to be 0%.

`COc1cc2nc(NCCn3cccn3)nc(NCCc3ccccc3)c2cc1OC` displayed an Inhibition of 12%.

In the case of `COc1ccc(-c2cccc(NC(=O)c3cccc(Cl)c3)c2)cc1CN1CCCN(C)CC1.O=C(O)C(F)(F)F`, the Inhibition is given as 20%.

Regarding `Cc1ccccc1-c1nc2c(CN3CCC(O)(c4ccccc4)CC3)c(O)ccc2[nH]1`, the Inhibition came to 27%.

Compound `COc1ccc(F)cc1-c1ccc(C(=O)N2CCCN(c3ccc(C#N)cn3)CC2)cc1` displayed an Inhibition of 9%.

`COc1ccc2cc(-c3nc(-c4c(Cl)cccc4Cl)[nH]c3-c3ccnc(NCCC4CCCN4C)c3)ccc2c1.O=C(O)C(F)(F)F` (stereo not drawn) came in with an Inhibition of 11%.

In turn, `O=C(Nc1cccc2ccccc12)N1CCC(NS(=O)(=O)c2cccc(C(F)(F)F)c2)CC1` showed an Inhibition of 0%.
